Assay outcomes deposited in PubChem BioAssay by National Center for Advancing Translational Sciences (NCATS).
BAZ2B inh – BAZ2B (human) inhibition; Potency, µM (doses to about 114 µM), inactives show at the highest dose activity change, negative = inhibition, usual class: inhibitors; AlphaScreen BAZ2B-H3K14Ac peptide displacement; AID 504333; Q9UIF8; 360,000 tested, 4.4% active; also: potency is read from the fitted curve at half-maximal effect; % is scaled to controls: 0 for no effect and ±100 for the full control effect; nearly all actives have a fitted effect of over 60% in size
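AlphaScreen displacement of biotin-H3(5-23)K14Ac peptide (50 nM final) from BAZ2B (50 nM final) in PBS pH 7.4, 0.01% Tween-20; complex preformed 30 min RT, then compounds (top 110 uM) 30 min RT, beads 20 min dark.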
PI5P4Ka inh – inhibitors of human PI5P4K alpha. PI5P4Kalpha enzyme, ADP-Glo luminescence, 60 min; stronger effect = lower value. max response, %. 330,000 tested, 1.2% active. AID 652105; active = max response of -50% or lower; inconclusive = between -30% and -50%; inactive = -30% or higher; also: value at the top dose of about 77 µM; % is scaled to controls: 0 for no effect and ±100 for the full control effect
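Reactions run in 0.038 M HEPES pH 7.4, 0.28 mM EGTA, 0.1% CHAPS and 5% DMSO, with PI5P4Kalpha, substrate, compound and 5 microM ATP final, one hour at room temperature. Readout is ADP-Glo luminescence.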
JMJD2A Tudor – JMJD2A Tudor domain (human) inhibition. AlphaScreen JMJD2A-Tudor / H3K4me3 peptide binding. 390,000 tested, 4.4% active. Potency, µM (top dose mostly 114 µM), for the others: at the top dose activity change, negative = inhibition, usual class: inhibitors. O75164; also: potency is read from the fitted curve at half-maximal effect; % is scaled to controls: 0 for no effect and ±100 for the full control effect; nearly all actives have a fitted effect of over 50% in size
G9a inh – inhibitors of human histone lysine methyltransferase G9a | Q96KQ7 | G9a H3K9 monomethylation, AlphaScreen, 2 h | Potency, µM (top dose mostly 102 µM), inactives show at the top dose activity, negative = inhibition, hits mostly inhibitors | 350,000 tested, 8.8% active; also: potency is read from the fitted curve at half-maximal effect; % is scaled to controls: 0 for no effect and ±100 for the full control effect; nearly all actives have a fitted effect of over 75% in size
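G9a (20 nM) was preincubated 15 min with compound, then reacted 2 h at room temperature with 500 nM biotin-H3K9 peptide and 20 µM SAM. Monomethyl-H3K9 detected by AlphaScreen using anti-H3K9me1 antibody.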
HP1b binding inh – inhibitors of HP1-beta chromodomain binding to methylated histone tails. P83916. AlphaScreen HP1-beta / biotin-H3K9me3 peptide binding. Potency, µM (series often up to 114 µM), without a hit: at the highest dose activity change, negative = inhibition, actives largely listed as inhibitors. 390,000 tested, 0.56% active. AID 540317; also: potency is read from the fitted curve at half-maximal effect; nearly all actives have a fitted effect of over 70% in size
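HP1-beta protein (50 nM final) preincubated 30 min at room temperature with biotinylated H3(1-18)K9me3 peptide (50 nM) in PBS pH 7.4, 0.01% Tween-20, then compound added for 30 min. AlphaScreen streptavidin donor/nickel chelate acceptor beads (10 ug/mL final), 30 min dark, luminescence read.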
L3MBTL1 inh – blocks human L3MBTL1; Q9Y468; AlphaScreen L3MBTL1–H3K9me1 peptide binding; Potency, µM (titrated, usually from 57.1 µM), for inactives: at the top dose activity, negative = inhibition, hits mostly inhibitors; 230,000 tested, 0.66% active; AID 485360; also: potency is read from the fitted curve at half-maximal effect; % is scaled to controls: 0 for no effect and ±100 for the full control effect; nearly all actives have a fitted effect of over 60% in size
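AlphaScreen assay: L3MBTL1 (50 nM final) was preincubated 30 min at room temperature with biotinylated H3(1-15)K9me1 peptide (75 nM final), then 30 min with library compounds; streptavidin donor and nickel chelate acceptor beads (10 ug/mL final) added, 30 min dark.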
Numbers without * were called inactive; u = inconclusive; x = no result shown; ! = not confirmed by another sample; [ ] = another dose, or the depositor's remark. In the library only some 11% were active in any assay of this set; here they are far more common. Unless noted, calls follow the shape of the dose curve; as a rule, active = well fitted inhibition curve with a large enough effect; inconclusive = small, poorly fitted or top-dose-only effect; inactive = no such curve, though single readings can be large or run the other way.

SMILES	BAZ2B inh	PI5P4Ka inh	JMJD2A Tudor	G9a inh	HP1b binding inh	L3MBTL1 inh
N#CC1=C(N)Oc2n[nH]c(-c3ccccc3)c2C1c1cccc(OC(=O)N2CCOCC2)c1 (stereo unspecified)	-34.2%	-10.4	-25.7%	u	17.7%	-5.3%
O=C(O)c1nn(Cc2ccc(Cl)cc2Cl)c2ccccc12	0.8%	-2.6	-10.3%	2.24µM*!	31.1%	1.7%
CC(n1cc(C[C@H](N)C(=O)O)c2ccccc21)n1cc(C[C@H](N)C(=O)O)c2ccccc21	x	x	x	4.8%[59 µM]	x	x
CC(=O)Nc1ccc(CC(=O)N2CCN(Cc3ccccc3)CC2)cc1	-6.4%	-5.4	-9.1%	-1.7%	4.6%	x
CC(C)c1ccc(-n2c(O)c(/C=N/NC(=O)c3ccncc3)c(=O)[nH]c2=O)cc1	u	-28.1	u	17.8µM*	31.1%	-0.6%
CC(C)n1c(=O)c(C=Nc2cccc([N+](=O)[O-])c2)c(O)n(CCc2ccccc2)c1=O	u	-0.9	u	10µM*	-6.6%	-17.1%
Cc1cc(C=C2C(=O)N(C)C(=S)N(C)C2=O)c(C)n1-c1cccnc1	44.7µM*	u	-30.7%	8.91µM*	-12.7%	-11.1%
O=c1[nH]c(=S)n(C2CCCCC2)c(O)c1/C=N/N1CCOCC1	-28.0%	0.5	-17.9%	u	25.8%	0.9%
COc1ccc2c(c1)c(CCN)c(C)n2Cc1ccccc1	u	-2.6	u	39.8µM*	u	-20.9%
O=C(CCC1CCCN(Cc2cccc3c2OCO3)C1)NCc1ccc(F)c(F)c1 (stereo unspecified)	-15.4%	5.2	-6.9%	18.7%[12.7 µM]	57.8%	-1.6%
O=c1[nH]c(=S)[nH]c(O)c1N=Nc1ccc(-c2ccccc2)cc1[N+](=O)[O-]	7.94µM*	x	x	11.2µM*	x	u
COc1cccc(NC(=O)Cn2c(-c3nonc3N)nc3ccccc32)c1	1.1%	x	-5.9%	-1.5%[59 µM]	42.5%	x
O=C(N/N=C/c1c(O)n(C2CCCCC2)c(=S)[nH]c1=O)c1ccccc1O	79.4µM*	u	7.4%	75.0%[59 µM]	45.2%	x
N/C(=N\N=C/c1ccc(-c2ccc(O)c(C(=O)O)c2)o1)N[N+](=O)[O-]	25.1µM*	x	11.2µM*	25.1µM*	15.8µM*	11.2µM*
COc1cccc(C(=O)c2c(N)c(-c3nc(-c4ccccc4)cs3)c3ccccn23)c1	8.9%	x	7.0%	34.4%[59 µM]	68.8%	x
COC1=C[C@H]2C3=C([C@H]2C1=O)[C@H](NC(C)=O)CCc1cc(OC)c(OC)c(OC)c13	x	x	x	24.9%[21.5 µM]	x	x
CCN(CC)CCN=Cc1c(O)n(CCc2ccccc2)c(=O)[nH]c1=O	-1.0%	-22.0	-12.2%[11.4 µM]	u	21.5%	0.6%
COc1cc(CN2CCc3nc(N4CCN(c5ncccn5)CC4)ncc3C2)cc(OC)c1OC	44.7µM*	x	50.1µM*	u	-14.4%	x
NCCCNCCCCNCCCNC(=O)Cc1ccc(O)cc1	x	x	x	7.5%[12.7 µM]	x	x
Oc1ccccc1/C=N/[n+]1ccccc1	-6.8%	-6.2	-3.0%	56.2µM*	-11.9%	6.2%
CCCN1CCc2cc(O)cc3c2[C@H]1Cc1ccc(O)c(O)c1-3	x	u	12.6µM*	1.12µM*	11.2µM*	x
CCC(C)n1c(O)c(/C=N/Nc2ccccc2)c(=O)[nH]c1=S (stereo unspecified)	u	0.6	u	1.12µM*	5.9%	-16.8%
O=c1ccc2cc(O[C@H]3OC(CO)C(O)C(O)C3O)c(O)cc2o1 (stereo partly specified)	x	x	x	-18.1%[2.33 µM]	x	x
COC(=O)[C@@]1(Cc2ccccc2)[C@H]2C(=O)N(Cc3ccccc3)C(=O)[C@H]2[C@H]2CN=C(SCc3ccc(C#N)cc3)N21	x	-0.2	-28.3%	x	65.2%	-3.4%
COc1ccc(/C=C2\C(=O)NC(=O)N(CCC3=CCCCC3)C2=O)c(OC)c1	12.7%	u	-42.1%	11.2µM*	17.8%	3.8%
SMILES	BAZ2B inh	PI5P4Ka inh	JMJD2A Tudor	G9a inh	HP1b binding inh	L3MBTL1 inh
Cc1cccc(CNCCc2c[nH]c3ccccc23)c1	39.8µM*	23.2	u	x	13.1%	-4.1%
C=CCc1cccc(C=Nc2c[nH]c(=O)[nH]c2=O)c1O	u	-7.7	39.8µM*	-10.0%	-0.4%	-6.7%
O=C1NCCOC(=O)[C@@H](Cc2ccc(F)cc2)CC/C=C/C[C@@H]1CC(=O)N(CCO)Cc1ccccc1	x	-1.6	-2.9%	x	14.8%	4.0%
Cc1ccccc1N1C(=O)/C(=C/c2ccco2)C(=O)NC1=S	1.12µM*	x	x	1.78µM*	x	x
C#CCOc1ccc2c(c1)c(C(C)=O)c(C)n2Cc1ccccc1	5.8%	5.0	5.4%	10.8%[59 µM]	53.2%	8.9%
CC1CCN(c2ccccc2NC(=O)c2cc3ccccc3o2)CC1	6.7%	24.1	29.2%	103.5%	85.9%	x
COc1cc(CN2CCc3nc(N4CCN(c5ccccc5F)CC4)ncc3C2)ccc1OC(C)C	u	x	-21.9%	-13.5%[59 µM]	18.9%	x
CC(=O)CC(=O)C1C(=O)N(C)C(=O)N(C)C1=O	-9.6%	-8.9	-10.5%	-28.3%	28.2%	4.6%
O=C1NC(=O)N(c2ccccc2)C(=O)/C1=C\c1ccc([N+](=O)[O-])s1	35.5µM*	-73.7*	22.4µM*	8.91µM*	15.8µM*	x
CCOC(=O)CSCCOc1ccc(C=C2C(=O)NC(=O)NC2=O)cc1OC	u	u	-18.9%	22.4µM*	31.4%	-15.5%
Cc1ccc(C)c(CN2C(=O)c3ccccc3Sc3ccc(C(=O)N4CCC5(CC4)OCCO5)cc32)c1	-24.4%	x	-27.2%	-4.9%[59 µM]	1.0%	x
COc1ccc(N2C(=O)/C(=C/c3ccc(OC)c(OC)c3)C(=O)NC2=S)cc1	-29.9%	-53.6*	56.2µM*	x	u	5.0%
CN(C)[C@@H]1C(=O)C(C(N)=O)=C(O)[C@@]2(O)C(=O)C3=C(O)c4c(O)ccc(Cl)c4[C@@](C)(O)C3C[C@@H]12 (stereo partly specified)	44.7µM*	u	11.2µM*	50.1µM*	31.4%	u
O=c1[nH]c(=S)[nH]c(O)c1N=Nc1ccc2c(c1)OCO2	-29.0%	-25.9	-9.0%	u	24.2%	-0.4%
CCNC(=O)[C@H]1O[C@@H](n2cnc3c(N)ncnc32)[C@H](O)[C@H]1O	x	x	x	51.4%[12.7 µM]	x	x
CCC(CC)N1CCN(C(=O)Cc2ccccc2)CC1	u	x	3.16µM*	11.2µM*	u	1.4%
Cc1ccc(Cl)cc1Nc1nn2c(=O)c3ccc(C(=O)NCc4cccs4)cc3nc2s1	u	x	u	-14.2%[59 µM]	18.9%	x
CN1CCc2nc(SCC(=O)OC(C)(C)C)c(C#N)cc2C1	-17.3%	-16.9	0.9%	50.1µM*	27.4%	-4.0%
CC(O)C(C)OC(=O)[C@@H]1C[C@@H]2c3cccc4c3c(cn4C(C)C)C[C@H]2N(C)C1 (stereo partly specified)	x	x	x	44.7µM*!	x	x
C=CCN1C(=O)/C(=C/c2cc(C)n(-c3ccccn3)c2C)C(=O)NC1=S	-5.2%	u	-18.6%	u	25.9%	-6.0%
Cc1cc(C=C2C(=O)N(C)C(=S)N(C)C2=O)c(C)n1C1CCCC1	u	-13.9	u	11.2µM*	-11.4%	x
O=C(N/N=C/c1c(O)n(C2CCCCC2)c(=S)[nH]c1=O)c1ccccc1	-0.8%	-12.0	79.4µM*	u	68.4%	x
